This is a sample that favours compounds with a hit; in the whole collection about 4.7% have one here.
D1 ag – Allosteric Agonists of the Human D1 Dopamine Receptor: qHTS; HEK293 T-REx D1 cells, calcium flux, agonist mode; D(1A) dopamine receptor (Homo sapiens), P21728; hit rate 1% among 360,000; activation, % at 2 µM; also: 0% is about no effect
Target sequence (P21728 whole entry, looked up): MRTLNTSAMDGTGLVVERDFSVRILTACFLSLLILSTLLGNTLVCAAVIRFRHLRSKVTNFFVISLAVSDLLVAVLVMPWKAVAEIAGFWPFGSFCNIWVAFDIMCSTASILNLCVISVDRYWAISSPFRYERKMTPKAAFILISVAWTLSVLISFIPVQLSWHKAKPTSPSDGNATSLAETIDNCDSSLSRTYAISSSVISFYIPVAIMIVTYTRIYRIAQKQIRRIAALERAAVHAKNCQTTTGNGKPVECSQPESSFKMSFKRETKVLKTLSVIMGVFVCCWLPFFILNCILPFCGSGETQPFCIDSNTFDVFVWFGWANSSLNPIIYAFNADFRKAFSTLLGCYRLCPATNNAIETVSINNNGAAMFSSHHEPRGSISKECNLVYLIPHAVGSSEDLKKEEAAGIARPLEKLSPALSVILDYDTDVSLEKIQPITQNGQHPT
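Inducible HEK293 T-REx D1 cells, force-coupled to calcium signalling, were plated at 4000 cells/well with tetracycline and held overnight at 30 C. After no-wash calcium dye loading, compound-evoked calcium rise over 180 s flagged agonists.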
D1 potentiator – Potentiators of Human D1 Dopamine Receptor: qHTS | HEK293 TREx D1 cells, calcium flux, dopamine EC20 potentiation | potentiation, % at 10 µM | hit rate 0.036% among 360,000 | AID 504651, 2011; in the data active = potentiation above about 30%; also: 0% is about no effect
D1 antag – Antagonist of Human D 1 Dopamine Receptor: qHTS; hit rate 3.2% among 360,000; activity change, negative = inhibition, % at 10 µM; D(1A) dopamine receptor (Homo sapiens), P21728; AID 504652, 2011; HEK293 TREx D1 cells, calcium flux, dopamine EC80; active compounds read low; in the data active = activity change below about -30%; also: % is scaled to controls: 0 for no effect and ±100 for the full control effect
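Inducible Hek293 Trex D1 cells (tetracycline, overnight, 30 C). Calcium dye 30–90 min RT. Antagonist mode: EC80 dopamine added after 180 s compound read.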
TRHR agonist – qHTS for Small Molecule Agonists and Allosteric Enhancers of Human TRH Receptor: Primary Screen for Agonists; Thyrotropin-releasing hormone receptor (Homo sapiens), P34981; TRHR cells, calcium flux fluo-8, FDSS agonist mode; activation, % at 2 µM; hit rate 0.18% among 360,000; also: 0% is about no effect
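Steps: seed TRHR cells overnight; add fluo-8 no-wash Ca dye, RT 30 min–1.5 h; record 10 s baseline; pin-transfer compounds; monitor fluorescence 1 cycle/s for the agonist window. Calcium increases flag candidate agonists.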
TRHR enhancer – qHTS for Small Molecule Agonists and Allosteric Enhancers of Human TRH Receptor: Primary Screen for Enhancers; hit rate 0.66% among 360,000; enhancement, % at 2 µM; Thyrotropin-releasing hormone receptor (Homo sapiens), P34981; TRHR cells, fluo-8 calcium fluorescence, EC20 TRH enhancement; in the data active = enhancement above about 30%; also: 0% is about no effect
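TRHR-expressing cells loaded with fluo-8 calcium dye were read kinetically (ex 480/em 530) during compound addition, then stimulated with an EC20 of TRH (10 nM final). Enhancement of the Gq-mediated intracellular calcium response was scored.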
* = called active by the depositor; . = no result given. Rule as the data show it, unless noted: active = activation above about 30%; inactive = the rest.

SMILES	D1 ag	D1 potentiator	D1 antag	TRHR agonist	TRHR enhancer
S=C(NCCc1c[nH]c2ccccc12)NC1CCCC1	7	1	-39*	1	-2
COC(=O)CCCCCCCCCCN1CCCCC1	10	0	0	1	-2
CCOc1ccc(NC2=NCC(=O)N2CCc2ccccc2)cc1	102*	9	-65*	-2	0
Cc1ccc(Cl)cc1N1CCN(C(=O)c2ccc3nc[nH]c3c2)CC1	7	-5	-1	1	2
Cc1ncc(CN2CCCCC2C(=O)Nc2ccc(Oc3ccccc3)nc2)cn1 (configuration not stated)	-1	-1	-1	0	-2
CCOc1cc(C#N)c(NC(=O)Cn2nnc(-c3ccc(C)cc3)n2)cc1OCC	4	-2	-9	1	-2
CCOC(=O)Cc1ccc(NC(=O)N2CCC(CN3CCCCCC3)CC2)cc1	-1	6	1	1	7
CCOC(=O)Cn1c(=N)n(CCOc2ccc(OC)cc2)c2ccccc21	11	-2	4	2	-4
CC1(C)Cc2cccc(OCC(=O)OCC(=O)Nc3ccc(C(N)=O)cc3)c2O1	-2	-7	-39*	-1	0
CCOc1cc(C(=O)NCc2nc(-c3cccc(C)c3)no2)cc(OCC)c1OCC	7	0	-31*	2	-1
COc1ccc(COC(=O)CCS(=O)(=O)c2ccc(C)cc2)cc1	7	1	-44*	-1	4
Cc1ccc([N+](=O)[O-])cc1NC(=O)Nc1ccc(S(N)(=O)=O)cc1	7	-18	-79*	1	9
COC(=O)C1CCCCN1C(=O)c1cc(COc2cccc3cnccc23)on1 (configuration not stated)	23	-6	-43*	2	-3
CCCc1cc(=O)[nH]c(SCC(=O)Nc2nc3ccc(OCC)cc3s2)n1	1	6	4	0	2
Cc1cccc(-n2c(C)cc(C(=O)C(=O)Nc3ccccc3F)c2C)c1C	1	-2	-1	-1	2
O=S(=O)(c1ccccc1)c1nc(-c2cccs2)oc1N1CCCCC1	1	1	3	0	36*
O=C(NCCN1CCN(c2ccccc2F)CC1)C1CCCN(S(=O)(=O)c2cnc[nH]2)C1 (configuration not stated)	5	.	-45*	-1	10
Cc1cccc(OCC(=O)N2CCC(c3nc4ccccc4o3)CC2)c1C	-1	1	-11	0	5
CCc1ccc(-n2c(SC(CC)C(=O)N(CC)CC)nc3n[nH]c(C)c3c2=N)cc1 (configuration not stated)	3	4	15	-1	-1
C/C=C/C(=O)Nc1cccc(C2=NOC3(C2)C[C@@H](C(N)=O)N(C(=O)/C(C)=C/C)C3)c1 (some centres not stated)	2	2	-31*	0	-1
O=C(O)c1ccc(NS(=O)(=O)c2ccc(Cl)c(Cl)c2)cc1O	2	-6	-31*	0	-5
O=C(c1ccc([N+](=O)[O-])o1)N1CCN(c2nc3c(Cl)cccc3s2)CC1	3	-9	-34*	0	-8
CC(=O)Nc1ccc(NC(=O)c2ccccc2CCc2ccccc2)cc1	4	-12	-31*	-1	0
CCOC(=O)C(CC)n1cnc2c(cnn2-c2ccc(Cl)cc2)c1=O (configuration not stated)	10	-3	-32*	0	-3
CCOc1ccc2nc(N3CCC(C(=O)NCCCN4CCOCC4)CC3)sc2c1	1	1	4	0	-2
CCCn1nc2cc(C(=O)NCCc3cccs3)ccc2c1OCC	1	-12	-83*	-1	-23
CCc1nn(C(CC)C(=O)NCc2ccc(F)cc2)c(=O)c2cc3occc3n12 (configuration not stated)	-1	-2	-16	-2	-4
O=C(Nc1ccc(Cl)cc1)c1ccc2c(=O)n3c(nc2c1)CCCCC3	12	-16	-59*	-1	-8

Compound activity as filed in PubChem BioAssay.
